Measured values taken from the supplement of paper PMC11417369.
In all, about 25,000 sequences were measured (“ln(normalized median fluorescence intensity)”: median about 9.7, highest 2% from about 11 on). The full list was thinned out, with the highest values kept by preference.

test system: PfAP2-HC AP2 domain (GST-tagged); experiment: gcPBM binding intensity (ln(normalized median fluorescence intensity)); higher = stronger DNA binding
How it was run: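 Each value is the highest Masliner-normalised natural-log median intensity across replicate spots of either orientation of a probe. The probes were primer-extended double-stranded 36-bp intergenic genomic sequences on an Agilent 4 × 180k array, alongside negative controls, exposed for 1 h to GST-tagged P. falciparum DNA-binding domains expressed in E. coli. Bound protein was picked up with Alexa488 anti-GST antibody and scanned at 488 nm.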

Sequence	gcPBM binding intensity (ln)
TATGTGTATTTATTTGCATGTTGGTTGTATTTTTTC [TGCATGCA_site479]	10.4
ATACATATTCTTATTTGTACTTATTATAAAATGGTC [XGTACX_site6584]	9.56
AAATATAAACGGCACACACACAAAAAAAGAAAAAAA [CACACA_site649]	11
AGCTCTATATTTTACACATGCGATTTGGATATATAT [TGCATGCA_site105]	9.84
TAAATATAAAAATGCACACACACAAAAAAAAAAAAA [CACACA_site895]	11.4
CAATATAAAAGACACACACACAAACATATATTTATA [CACACA_site7697]	11.3
AGTAAAAGAAAGCACACACACATGTATATAGGTATG [CACACA_site7759]	10.9
TATGGTATATACAACACACACACATATGTATAAATA [CACACA_site6562]	10.5
ACACGCACATATATATAAATATATATATATATAAAT [CACACA_negctrl_site1781]	10.1
AAAAAACACGCGCACACACACACACGCGCCCACATA [CACACA_site7106]	11.1
AAACAATTTTTTAAAAGTACTTGAAAATTGTGAAAT [XGTACX_site2461]	9.63
TACAAATATGGACACACACACATATTTATATTTATA [CACACA_site6420]	11
TATATAATTATAAGAACACACATATATATATATATA [CACACA_site2472]	9.49
TGGTAATCCACATACACACACACATACACATATATA [CACACA_site2727]	10.3
TATAAATATATATATACACACACATACACAAAAAAA [CACACA_site9191]	10.5
AAAAGGAAAAATATCACACATATATATATATATATA [CACACA_site5586]	9.69
AATAGATATATAAATACACACAAACATACCTATATA [CACACA_site7823]	10.6
GAAAAATTAAAACCTACACACACATTTAAAAAAAAA [CACACA_site9005]	11
CTATTTCAGAAACACACACACACAAACAAACATATA [CACACA_site978]	10.4
AAAAATTCCAGACACACACACACATATAAATAAATA [CACACA_site1232]	11.1
ATATAGAAAATGCATACACACTTTATATATATATTT [CACACA_site4658]	9.9
GGTTCATAATATGGTTGTACATAAATATATATATAT [XGTACX_site7583]	9.86
TTATAATTATATACATGTACATATAATACATATATA [XGTACX_site8904]	9.46
AATGGAAAATTATTAACACACACATATAAATATATA [CACACA_site7899]	10.1
ACCATACATACATACACACACACACGCATATTTATA [CACACA_site7386]	11.2

Sequence	gcPBM binding intensity (ln)
TATAACATAAAACACACACACATACATACACAAAAA [CACACA_site1804]	11
AATAAATATAAAAATGCACACACACTAATAAAAAAA [CACACA_site8201]	11.4
TGTATTTATTAATGTACACACATGCGTATGTTCGTT [CACACA_site5892]	9.96
ATCAAAAGAAAACACACACACATACAGATATATATA [CACACA_site5974]	11.2
ATTAATAAATAAATGACACACACACCCACAAAAAAA [CACACA_site8839]	11.3
AAAATACACCAACACACACACATATATATATATATT [CACACA_site4149]	10.3
TATAAGCAAAAACACACACACATATATATATATATA [CACACA_site3804]	10.2
AGTATACACGAACACACACACACATATATAAATATA [CACACA_site6913]	10.7
ATATATCTACAAATATGTACACACACACATATATAT [XGTACX_site1075]	11.1
CGAAAGAAAAAAAGCACACACAGTTTTGAGCAATGA [CACACA_site2109]	10.1
ATAAGAAAAAGACACACACACAAAAAAAAAAAAAAA [CACACA_site2828]	10.2
AAAGATGATAAAATATGTACACACAGTTTATACATT [XGTACX_site8703]	9.95
ACAATTTACACTTAAACACACAAAAAAAAGTTATAT [CACACA_site7056]	9.98
ATAATATATACGTGTGTGCACATGACAAAAGCATAT	10.6
GCAAAATAAAGAAGCACACAAAAATGAAATATATAT [CACACA_site3651]	9.96
AATATAATATAATGCACACATAAAAAAAAAATCAAA [CACACA_site122]	9.89
AAAAAAATAAGACACACACACAAAAAAATAAAAATA [CACACA_site6357]	10.6
TATATATATAGACACACACACATATAAATAAATAAA [CACACA_site444]	10.4
TAAAAAAAAACAGAAACACACATTATTCATATATAT [CACACA_site2049]	10.2
AATAAATAAAAATTATGTACATATATAAAAAATACA [XGTACX_site8581]	9.82
AAAAAAAAAAAACACACACACACATACAAAATATAT [CACACA_site1448]	11.3
AACAATCAAATAGACACACACACACCCAAACATAAA [CACACA_site2757]	10.6
CCACACTTAAAATACACACACACCAAAAAAAAAAAA [CACACA_site2709]	11.3
AATAAATATAAATACACACCCATATAAATATAAATA [CACACA_site7264]	10.1
TTTATTAATAAACACACACACACACCCAAAATAAAA [CACACA_site7966]	11

Sequence	gcPBM binding intensity (ln)
ACGCACGAAATAAATACATGCATATTGTAAAAATTA [TGCATGCA_site310]	9.48
AAAAAAAACAGACACACACACATAAATATAAATAAA [CACACA_site6214]	10.5
AACATACATAAACACACACACACACCCACACCCACA [CACACA_site8058]	10.8
CATATATAATAATATTGTACATATATAATAATAATA [XGTACX_site3338]	9.69
ATGAACATATCAATTCTCAAAATAGGATGAGAGCAT [CACACA_negctrl_site230]	9.6
TATAAAACACACACACATATATATATATATTTATAT [TGCATGCA_negctrl_site48]	11.2
CAAATACACCAACACACACACACAAAAAAAAAAAAA [CACACA_site514]	11.3
AAAAAAAAAAGACACACACACACATACACATACATA [CACACA_site7362]	11.1
CATATAAAAGGACACACACACACATATATATATATA [CACACA_site4674]	11.6
AAAAAAAAAAAAAAAACACACATACACGCACGCACA [CACACA_site7569]	10.8
TATAAATATAAATACACACACACACGCCAAAGCGTA [CACACA_site6181]	11
AAACCGTGGGAGCACACACACACACCCACCCATATA [CACACA_site332]	10.4
TTCATATATTTTAAAGCATGCATTCATCTTATAGTT [TGCATGCA_site800]	9.71
TTGTTTATTTGTAAAGCTAACAAGAAATGTGAATAT [CACACA_negctrl_site931]	9.51
TATACGCATATATAAACACACAAAAAAAAAAAAAAA [CACACA_site2026]	9.43
TCAACAAATAAACTTTGTACATATATACAAAATATA [XGTACX_site4447]	9.53
TATATATATATATGTAGTACTCAATATTGTAGATTA [XGTACX_site3856]	9.64
ACATATCTATCGTTTTTAATTGTATATTATTATAAC [TGCATGCA_negctrl_site144]	9.76
TATATTTCAGGGGGGAGTACAAATTTTTTTATATAA [XGTACX_site1600]	10
AGCACATTATTCAAAAGTACAAATAGGTATTGTATA [XGTACX_site6107]	9.59
CGCACACGCAGACACACACACACATATAAATAAATA [CACACA_site7101]	10.8
CATATACGCAAACACACACACATATATATATATATA [CACACA_site501]	11.6
AGAAAATACACGCATACACACACACCCACCCACATA [CACACA_site8115]	11.3
ATTAATATATTTACCACACACCCATTTCGATTTTAT [CACACA_site3605]	10.3
CACAAAGACACAAACACACACACACCCACATACATA [CACACA_site452]	10.5

Sequence	gcPBM binding intensity (ln)
TATTTATTAAAACACACACACACACCCACAAAATAA [CACACA_site241]	10.5
TATATATTAAAAATAGTGCAAAATAATATATATATA [GTGCAC_site9716]	9.82
ATTATAATATTGTTATGTACATAAAAATTATTGAAT [XGTACX_site4476]	9.82
ATATAGTATAATAAAAGTACATTTTGATTTTTTCTC [XGTACX_site1797]	9.61
ATATAGAAAATGCATACACACTTTATAAATATATTT [CACACA_site6553]	9.82
TACACATACAGACATACACACATACACATATACACA [CACACA_site6918]	10.5
AAAAATAAAGAAACAGGTACGCATATATTAAGATAT [XGTACX_site8097]	9.98
ATAATCCTTAAACACACACACACACTAATAAATAAA [CACACA_site8052]	10.8
TTTCTAATTATTTCCCTTCAAATATATTAATATCGT [CACACA_negctrl_site429]	9.55
TATACAGATAAATACACACACACATATATATATATA [CACACA_site4845]	11.2
TATCATTGTTCATGCTTGCACTTTTGTTACTGTTCC [GTGCAC_site9425]	9.87
TATTTATACACGCACACACACTTATACATTTATATA [CACACA_site7543]	10.8
ATCAACATTATGTTTAGTACTTAGTGAATTGTTAAT [XGTACX_site4913]	9.65
TTTAAAAAAAAAAAAAAAAATTAAATGAATTATTAA [CACACA_negctrl_site1121]	8.95
AATGATCAGATATACACACACACAAAAAAAAAAAAA [CACACA_site7806]	10.4
TTTCCAAATTGTTGACGGACACTCACGAATAGTTAT [XGTACX_site5720]	9.63
ATAAATATGGAGCACACACACATAAACATACCTATA [CACACA_site6336]	10.8
TATATTTAAGTACATAAATAAGCCCATTTACATACA [CACACA_negctrl_site1224]	9.37
AAAAATAATGCACATATATATAATATGTATATGTAT [CACACA_negctrl_site443]	9.75
AAGTATTACAACCACACACACACCTATATATTATAT [CACACA_site4158]	10.6
ACTTGTAAGAAACACACACACACACCGATATATATA [CACACA_site4594]	11.2
AAAAAAAAAAAACACACACACACACCGACAAAATAT [CACACA_site8411]	10.8
TCATTTCACAAACACACACACACAATATATTTCCTT [CACACA_site3905]	10.3
AAATGGGTTTATTTAACACACAAAAGAAAAAATATA [CACACA_site1938]	9.77
ATAGAAACATATTGACGTACAGTATAATAATACAGT [XGTACX_site197]	9.91
